Only some compounds are listed: those with a hit (about 11% of all), similar ones and a draw of the others.
PI5P4Ka inh: qHTS for Inhibitors of phosphatidylinositol 5-phosphate 4-kinase (PI5P4K); Phosphatidylinositol 5-phosphate 4-kinase type-2 alpha (Homo sapiens), P48426; PI5P4Kalpha enzyme, ADP-Glo luminescence, 60 min; stronger effect = lower value; max response, %; 330,000 compounds, 1.2% hits; AID 652105, 2013; active means max response of -50% or lower; inconclusive means between -30% and -50%; inactive means -30% or higher; further: value at the top dose of about 77 µM; on the % scale 0 is the no-effect control and ±100 the full control effect
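Controls without substrate or without enzyme flank wells where PI5P4Kalpha converts substrate using 5 microM ATP (final). Incubation lasts 60 minutes at room temperature; ADP formed is read by ADP-Glo luminescence.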
G9a inh: qHTS Assay for Inhibitors of Histone Lysine Methyltransferase G9a | Potency, µM (titrated, usually from 102 µM), inactives show at the highest dose activity, negative = inhibition, most hits filed as inhibitors | G9a H3K9 monomethylation, AlphaScreen, 2 h | 350,000 compounds, 8.8% hits | Histone-lysine N-methyltransferase EHMT2 (Homo sapiens), Q96KQ7 | AID 504332, 2011; further: potency means the concentration at half of the fitted maximal effect; on the % scale 0 is the no-effect control and ±100 the full control effect; nearly all actives have a fitted effect of over 75% in size
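Signal arises when biotinylated H3K9 peptide, once monomethylated, bridges streptavidin donor and antibody-captured acceptor beads. Enzyme at 20 nM was preincubated 15 min with test compounds; peptide 500 nM and SAM 20 uM then reacted for 2 h.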
L3MBTL1 block: qHTS Assay for the Inhibitors of L3MBTL1; Lethal(3)malignant brain tumor-like protein 1 (Homo sapiens), Q9Y468; AlphaScreen L3MBTL1–H3K9me1 peptide binding; Potency, µM (top dose mostly 57.1 µM), inactives show at the highest dose activity, negative = inhibition, most hits filed as inhibitors; 230,000 compounds, 0.66% hits; AID 485360, 2010; further: potency means the concentration at half of the fitted maximal effect; on the % scale 0 is the no-effect control and ±100 the full control effect; nearly all actives have a fitted effect of over 60% in size
Target sequence (Q9Y468 whole entry, looked up): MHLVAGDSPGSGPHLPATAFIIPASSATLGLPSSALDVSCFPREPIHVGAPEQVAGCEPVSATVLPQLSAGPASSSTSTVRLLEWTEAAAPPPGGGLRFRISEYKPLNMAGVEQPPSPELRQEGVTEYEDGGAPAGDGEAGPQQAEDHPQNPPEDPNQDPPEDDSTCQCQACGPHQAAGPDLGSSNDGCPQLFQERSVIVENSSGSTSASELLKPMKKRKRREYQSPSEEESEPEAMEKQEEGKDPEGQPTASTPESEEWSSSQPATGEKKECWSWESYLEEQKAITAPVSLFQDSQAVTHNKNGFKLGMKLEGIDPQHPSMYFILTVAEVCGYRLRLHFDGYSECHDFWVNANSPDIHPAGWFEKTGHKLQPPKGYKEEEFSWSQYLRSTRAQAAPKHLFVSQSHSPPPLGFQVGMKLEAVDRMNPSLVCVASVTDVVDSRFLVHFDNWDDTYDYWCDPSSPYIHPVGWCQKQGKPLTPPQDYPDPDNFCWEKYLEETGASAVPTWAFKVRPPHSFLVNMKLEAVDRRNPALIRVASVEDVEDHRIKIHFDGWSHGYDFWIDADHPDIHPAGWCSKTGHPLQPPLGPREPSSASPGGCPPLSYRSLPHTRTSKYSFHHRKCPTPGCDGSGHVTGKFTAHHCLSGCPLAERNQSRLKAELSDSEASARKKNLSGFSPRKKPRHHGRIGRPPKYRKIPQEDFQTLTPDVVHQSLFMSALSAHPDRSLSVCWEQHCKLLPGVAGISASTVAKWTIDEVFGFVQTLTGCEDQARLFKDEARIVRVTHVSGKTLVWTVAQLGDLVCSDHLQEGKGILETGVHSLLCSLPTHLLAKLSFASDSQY
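First, the protein-peptide complex forms for 30 min at room temperature (L3MBTL1 50 nM, biotinylated H3K9me1 peptide 75 nM). Next, compounds are pin-transferred and incubated 30 min. Finally, AlphaScreen beads are added and read after 30 min.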
HP1b chromo inh: HTS for Inhibitors of HP1-beta Chromodomain Interactions with Methylated Histone Tails; Chromobox protein homolog 1 (Homo sapiens), P83916; Potency, µM (highest dose often 114 µM), inactives show at the highest dose activity change, negative = inhibition, actives largely listed as inhibitors; AlphaScreen HP1-beta / biotin-H3K9me3 peptide binding; 390,000 compounds, 0.56% hits; further: potency means the concentration at half of the fitted maximal effect; nearly all actives have a fitted effect of over 70% in size
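Compound inhibition of the preformed complex between 50 nM HP1-beta and 50 nM biotinylated H3K9me3 peptide was read by AlphaScreen. Buffer was PBS pH 7.4 with 0.01% Tween-20. Incubations ran 30 min at room temperature, with 10 ug/mL donor/acceptor beads.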
BAZ2B inh: qHTS Assay for Inhibitors of BAZ2B; Potency, µM (doses to about 114 µM), for the others: at the top dose activity change, negative = inhibition, hits mostly inhibitors; AID 504333, 2011; 360,000 compounds, 4.4% hits; AlphaScreen BAZ2B-H3K14Ac peptide displacement; further: potency means the concentration at half of the fitted maximal effect; on the % scale 0 is the no-effect control and ±100 the full control effect; nearly all actives have a fitted effect of over 60% in size
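BAZ2B 50 nM plus b-H3(5-23)K14Ac 50 nM, PBS pH 7.4/0.01% Tween-20, 30 min RT; compound added (max 110 uM), 30 min RT; streptavidin donor/Ni-chelate acceptor beads 10 ug/mL final, 20 min dark; AlphaScreen read.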
JMJD2A Tudor: qHTS Assay for Inhibitors of JMJD2A-Tudor Domain; Lysine-specific demethylase 4A (Homo sapiens), O75164; AlphaScreen JMJD2A-Tudor / H3K4me3 peptide binding; Potency, µM (titrated, usually from 114 µM), without a hit: at the highest dose activity change, negative = inhibition, usual class: inhibitors; 390,000 compounds, 4.4% hits; AID 504339, 2011; further: potency means the concentration at half of the fitted maximal effect; on the % scale 0 is the no-effect control and ±100 the full control effect; nearly all actives have a fitted effect of over 50% in size
* marks the source's active call; other numbers are inactive results; ? = inconclusive; . = not tested or not shown; [ ] = another dose, or the depositor's remark. Unless noted, the call rests on the fitted dose curve; in most records, active means well fitted inhibition curve with a large enough effect; inconclusive means small, poorly fitted or top-dose-only effect; inactive means no such curve, though single readings can be large or run the other way.

SMILES	PI5P4Ka inh	G9a inh	L3MBTL1 block	HP1b chromo inh	BAZ2B inh	JMJD2A Tudor
Cc1cc2c(s1)c1cnn(Cc3ccc(-c4ccccc4)cc3)c(=O)c1n2C	.	.	.	.	.	-15.1%
C/C(=N\Nc1ccc(C(=O)O)cc1)c1ccc2c(c1)Nc1ccccc1S2	?	11.2µM*	28.2µM*	?	50.1µM*	?
Cn1cccc1Cc1nnc(SCC(=O)Nc2nccs2)n1C	1.6	?	.	11.0%	-16.7%	-20.0%
COc1ccc(NC(=O)CC2C(=O)N(c3ccc(F)cc3)C(=O)N2Cc2ccco2)cc1 (stereo not given)	.	-26.5%[59 µM]	.	18.2%	-14.1%	-19.0%
C=CCn1c(O)c(N=NC(=S)Nc2ccc(OC)cc2)c2ccccc21	18.3	28.2µM*	?	?	?	?
C/C(=N\Nc1nc(C(C)(C)C)cs1)c1ccccc1	11.1	70.8µM*	.	1.8%	?	?
CC(C)CC(C(=O)OCC(=O)c1c(N)n(C)c(=O)n(C)c1=O)N1C(=O)c2ccccc2C1=O (stereo not given)	2.2	11.2µM*	-3.3%	18.0%	-28.7%	-30.8%
COc1ccc(-n2c(=O)c3sc4ccccc4c3n(CC(=O)NCc3ccccc3)c2=O)cc1	.	-4.0%[59 µM]	.	40.8%	-11.7%	-6.3%
O=S(=O)(c1cccc(C(F)(F)F)c1)N1CCN(CC(O)COCc2ccccc2)CC1 (stereo not given)	-4.5	.	-10.0%	?	.	12.6µM*
CCc1ccc2nc(N(CCN(C)C)C(=O)c3ccc4ccccc4c3)sc2c1	4.2	79.4µM*	.	4.7%	?	?
CSc1nnc(-c2cccc(NC(=O)c3ccccc3)c2)n1C	-2.0	50.1µM*	7.6%	24.6%	-25.0%	-2.5%
COc1ccc(N(Cc2ccccc2)S(=O)(=O)c2ccc(C)cc2)cc1	1.5	38.0%	15.5%	49.1%	2.7%	-16.5%[11.4 µM]
CC(=O)N(Cc1ccc(F)cc1)C1=C(NCc2ccccc2)C(=O)c2ccccc2C1=O	-5.8	12.6µM*	.	?	44.7µM*	56.2µM*
CC(C)NC(=O)CCCn1cc([N+](=O)[O-])cn1	1.5	50.1µM*	4.9%	31.6%	-10.5%	-16.8%
COc1cc(/C=C2\SC(=S)N(Nc3ccccc3)C2=O)ccc1O	?	?	?	50.1µM*	39.8µM*	44.7µM*
Clc1nc(Oc2ccccc2)nc(-c2cn(-c3ccccc3)c3ccccc23)n1	-10.5	39.8µM*	2.8%	29.7%	?	?
O=C1CNC(=O)/C1=C\c1ccc(O)cc1	-61.6*	?	1.6%	37.0%	2.7%	-0.7%
COc1ccc(Cl)cc1NC(=O)CN(C)C(=O)c1cc2ccccc2cc1O	2.9	50.1µM*	-10.0%	-9.0%	?	-35.9%
COCCNc1nnc(SCC(=O)Nc2sc3c(c2C(=O)c2ccccc2)CCCC3)s1	-16.1	44.7µM*	-23.2%	?	?	?
O=C(CSc1ncccn1)Nc1ccccc1	.	?	.	37.2%	8.1%	0.0%
Cc1c(/C=C/C(=O)c2cccs2)cnn1C	?	8.2%[59 µM]	-2.3%	?	5.7%	28.2µM*
CC(CN1CCN(CCOCCO)CC1)CN1c2ccccc2Sc2ccc(Cl)cc21 (stereo not given)	-1.5	.	.	.	.	.
CN1CCN(c2ncc3ncc(=O)n(CCC#N)c3n2)CC1	.	6.1%[0.501 µM]	.	.	.	.
COc1ccc(Cl)cc1NC(=O)c1c(NCc2cccnc2)sc2c1CCC(C)C2 (stereo not given)	.	?	.	?	-16.3%	?
CCOc1ccc(Cn2nnc3c(=O)[nH]c(C4CCN(C(=O)c5ccccc5)CC4)nc32)cc1	.	?	.	23.8%	-21.8%	?
SMILES	PI5P4Ka inh	G9a inh	L3MBTL1 block	HP1b chromo inh	BAZ2B inh	JMJD2A Tudor
CCN(c1ccccc1)S(=O)(=O)c1ccc(OC)c(NC(=O)Cc2ccc(F)cc2)c1	-1.5	15.6%[12.7 µM]	-0.6%	35.6%	13.4%	8.1%
O=C(O)c1ccc(/C=N/Nc2ccc(F)cc2F)cc1	-6.8	35.5µM*	-4.5%	5.9%	-21.9%	-29.4%
CCOC(=O)c1ccc(NC(=O)c2cc3c(n(-c4ccc(C)cc4)c2=O)CC(C)(C)CC3=O)cc1	.	?	.	35.6%	-1.0%	-16.6%
Cc1ccc(C)c(-n2c(Cc3cccs3)n[nH]c2=S)c1	-2.0	1.58µM*	2.4%	22.3%	2.5%	10µM*
CCN(c1ccccc1)S(=O)(=O)c1ccc(OC)c(NC(=O)CNCCc2ccccc2)c1	-4.4	?	-2.7%	50.1µM*	31.6µM*	0.891µM*
COc1cc(C2C(C(=O)OC(C)C)=C(C)N=C3SCCC(=O)N32)ccc1OCc1ccccc1 (stereo not given)	.	-47.1%[59 µM]	.	23.0%	?	-27.5%
COc1ccc2nc(N=Nc3ccc(O)c4ccccc34)sc2c1	?	3.16µM*	?	?	2.82µM*	?
COc1ccc(C2C(C(=O)c3cccs3)=C(O)C(=O)N2CCN2CCOCC2)c(OC)c1 (stereo not given)	-8.8	50.1µM*	.	8.8%	-19.6%	-22.5%
CCn1nc(C(=O)OCC(=O)c2ccc3c(c2)OCCO3)c2ccccc2c1=O	-8.2	?	-8.1%	-2.3%	-23.4%	50.1µM*
O=C(CC1C(=O)NCCN1Cc1cccc(Oc2ccccc2)c1)NCCc1ccccn1 (stereo not given)	0.7	22.4µM*	-13.1%	27.8%	-4.3%	-30.2%
S=c1[nH]ncn1NCc1ccc(Cl)cc1Cl	-1.3	2.82µM*	-1.2%	27.5%	-3.5%	31.6µM*
CC1CCN(c2ccc(NC(=S)NC(=O)c3ccco3)cc2)CC1	-4.3	-39.9%[12.7 µM]	-0.6%	-6.5%	8.91µM*	?
Cc1ccc(CNC(=O)CSc2c(C(C)C)cnc3c2c(=O)n(C)c(=O)n3C)cc1	.	6.5%[59 µM]	.	22.4%[57 µM]	3.7%	-16.9%
O=[N+]([O-])c1cccnc1N1CCN(Cc2ccc3c(c2)OCO3)CC1	-5.0	?	?	?	6.0%[0.457 µM]	?
COc1ccccc1Nc1nc2ccc(Cl)cc2nc1-n1nc(C)cc1C	.	93.5%[59 µM]	.	128.7%	50.9%	45.9%
COc1ccc(C2c3c(nc(C)[nH]c3=O)Oc3ccc4ccccc4c32)cc1OC (stereo not given)	.	.	.	.	.	-11.6%
N#Cc1c(-c2ccccc2)[nH]c(=O)[nH]c1=O	-91.8*	-7.5%	-10.5%	29.0%	5.9%	-6.5%
O=C(Nc1ccc2c(c1)OCO2)c1ccccc1SCC(=O)N1CCCC1	-1.2	-11.7%[12.7 µM]	8.2%	25.5%	13.3%	-4.9%

From PubChem
